Compound activity deposited in PubChem BioAssay by Broad Institute.
Rows were chosen to be rich in hits. Some 2.9% of all compounds tested hit in one or more screens of this group.
MITF act: activators of MITF-driven TRPM1 promoter reporter, primary screen, cell-based, SK-MEL-5, luciferase, single point. SK-MEL-5 TRPM1-promoter luciferase, 24 h; % of positive control, neutral wells = 0. activation, % at 12.5 µM. 300,000 compounds, 0.75% hits. AID 588334, 2011;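 active = mean activation of at least 80% with every replicate also reaching 80%; inconclusive = mean reaches 80% but some replicate falls short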
Glyco luc inh: increase of ERlucT glycosylation luciferase signal, primary screen, N-linked glycosylation inhibitor project, D54 ERlucT cells, luminescence, set 2 | D54 ERlucT glycosylation luciferase reporter, 24 h; percent of 100 nM tunicamycin response | reporter increase, % at 12.5 µM | 360,000 compounds, 0.23% hits;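 active = mean luciferase reporter signal, scaled so untreated is 0 and the glycosylation-blocking control 100, at or above a set limit in every replicate; inconclusive = mean reaches the limit but not every replicate does; inactive = mean below the limit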;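 also: luciferase carries N-glycosylation sites so blocking glycosylation raises the light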
Vif imaging: HIV Vif self-association inhibitors, primary screen, imaging, HEK293T, single point | HEK293T cells, Vif self-association by quenched fluorescence, 24 h | 340,000 compounds, 0.35% hits | inhibition, % at 7.49 µM; in the data active = inhibition above about 50%, passing the limit was not always enough; inconclusive = no clear call, values can overlap the other calls; inactive = below about 31%
Wnt act: Wnt/beta-catenin pathway activators, primary screen, cell-based, plate reader, single point | Wnt/beta-catenin reporter cell assay, activator | activation, % at 9.35 µM | 300,000 compounds, 1.2% hits; in the data active = activation above about 30%, passing the limit was not always enough; inconclusive = no clear call, values can overlap the other calls
esBAF inh: Bmi1 luciferase reporter increase in mESCs, primary screen, esBAF inhibitor project, mouse ES cells, Bmi1 luciferase knock-in, single point | 350,000 compounds, 2% hits | 24 h; 100% = twice the neutral-well signal | reporter increase, % at 12.5 µM; in the data active = activation above about 40%; inconclusive = no clear call, values can overlap the other calls;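 also: a rise in the Bmi1 reporter signal indicates esBAF inhibition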
PvdQ inh: P. aeruginosa PvdQ acylase inhibitors, primary screen, biochemical, fluorescence, plate reader and imaging, single point; inhibition, % at 10 µM; 340,000 compounds, 0.063% hits; PvdQ acylase [Pseudomonas aeruginosa LESB58]; purified PvdQ acylase; in the data active = inhibition above about 30%, passing the limit was not always enough; inconclusive = no clear call, values can overlap the other calls
Of the large screens only hits and unclear results are named; the others gave an inactive call.

O=C(N/N=C/c1ccnc2ccccc12)c1ccccc1O	esBAF inh 55
COc1cccc(C#Cc2cnc3c(c2)C(=O)N([C@@H](C)CO)C[C@H](C)[C@H](CN(C)C(=O)C2CC2)O3)c1	none (no result: MITF act, Glyco luc inh, Vif imaging, Wnt act, PvdQ inh)
COc1ccc(C(=O)Nc2nc(CC(=O)NCc3c(F)cccc3F)cs2)cc1	Wnt act inconclusive, esBAF inh inconclusive (no result: MITF act, PvdQ inh)
C/C(=N\OC(=O)NC(C)C)c1sc(-c2ccc(Cl)cc2)nc1C	none
Cc1ccc(Cn2nnc(C(=O)Nc3cccc(C)c3C)c2N)cc1	none
C[C@@H]1CCCCO[C@H](CN(C)C(=O)Nc2cccc3ccccc23)[C@H](C)CN([C@@H](C)CO)C(=O)c2cc(NC(=O)CCC(F)(F)F)ccc2O1	esBAF inh 45 (no result: MITF act, Glyco luc inh, Vif imaging, Wnt act, PvdQ inh)
CCOC(=O)c1c(C)[nH]c(C(=O)OCC(=O)c2ccccc2)c1C	MITF act 122, Wnt act 49, esBAF inh 45
O=C(Nc1cccnc1)c1cccc(S(=O)(=O)Nc2cccc(Cl)c2)c1	none
Clc1ccc2nc(-c3cccc(Br)c3)c(Cc3ccccc3)n2c1	Wnt act 34, esBAF inh inconclusive (no result: MITF act, Vif imaging, PvdQ inh)
Cn1cnc(CCNC(=O)C[C@@H]2CC[C@H]3[C@@H](COC[C@@H](O)CN3C(=O)Nc3ccccc3)O2)c1	none (no result: MITF act, Glyco luc inh, Vif imaging, Wnt act, PvdQ inh)
COC(=O)c1sccc1NC(=O)c1ccc(C)cc1	none
O=C(C[C@@H]1CC[C@H](NC(=O)C2CC2)[C@@H](CO)O1)Nc1nccs1	none (no result: MITF act, Glyco luc inh, Vif imaging, Wnt act, PvdQ inh)
C[C@@H]1CCCCO[C@@H](CN(C)S(C)(=O)=O)[C@@H](C)CN([C@H](C)CO)C(=O)c2cc(NC(=O)c3ccccc3)ccc2O1	none (no result: MITF act, Glyco luc inh, Vif imaging, Wnt act, PvdQ inh)
CCCNC(=O)N(C)C[C@@H]1Oc2cc(C#CC(C)(C)O)ccc2S(=O)(=O)N([C@H](C)CO)C[C@@H]1C	none (no result: MITF act, Glyco luc inh, Vif imaging, Wnt act, PvdQ inh)
Nc1cc2nn(-c3ccccc3)nc2cc1Cl	Wnt act 48.7 (no result: esBAF inh)
COc1cccc(Nc2ncnc3sccc23)c1	esBAF inh 59.1
Cc1nc2ccccc2nc(=O)c1NNc1ccccc1	MITF act 102 (no result: esBAF inh)
N/C(=N\OC(=O)C12CC3CC(CC(C3)C1)C2)c1ccccn1	MITF act 98, esBAF inh 75 (no result: Wnt act)
COc1ccc(CNc2ccc([N+](=O)[O-])cn2)cc1	esBAF inh 62.6
CCc1ccc2c(c1)C(c1ccncc1)=NNC(c1ccccc1)=N2	esBAF inh 48
N#Cc1cccc(-c2ccc3c(c2)[C@H]2[C@H](CCN2C(=O)C2CCCCC2)[C@@H](CO)N3)c1	none (no result: MITF act, Glyco luc inh, Vif imaging, Wnt act, PvdQ inh)
Cc1ccc2nc(=O)c(NNc3ccccc3)cnc2c1	Wnt act inconclusive (no result: esBAF inh)
O=C(O)c1cccc(Nc2nc(-c3cc4ccccc4oc3=O)cs2)c1	esBAF inh 51
Cc1ccc(OCC(=O)c2ccc3c(c2)CCCC3)cc1C	MITF act 97
CN1c2ccc(-c3ccc(C#N)cc3)cc2[C@H]2[C@H](CCN2C(=O)C2CCCCC2)[C@@H]1CO	none (no result: MITF act, Glyco luc inh, Vif imaging, Wnt act, PvdQ inh)
CO[C@@H]1CN(C)C(=O)c2cc(NC(=O)C3CCCC3)ccc2OC[C@H](C)N(C)C[C@H]1C	none (no result: MITF act, Glyco luc inh, Vif imaging, Wnt act, PvdQ inh)
COc1cc(OC)c2nc(C)c3c(c2c1)N(c1ccc(O)cc1)CC3	Glyco luc inh 28 (no result: Wnt act)
CC(=O)CSc1ccc(-c2nc3ccccc3[nH]2)cn1	none
O=c1c2ccccc2nnn1CSc1nnc2ccccn12	Wnt act 53, esBAF inh 47 (no result: MITF act)
CC(=O)Nc1ccc(/C=N/N2C(C)CCCC2C)cc1 (stereo unspecified)	none (no result: esBAF inh)
CC(=O)N1[C@H](CO)[C@@H]2c3ccccc3N(C(=O)c3ccccc3)C[C@@H]21	none (no result: MITF act, Glyco luc inh, Vif imaging, Wnt act, PvdQ inh)
O=C(COc1ccc2ccccc2c1Br)Nc1ccncc1	none (no result: esBAF inh)
Cc1ccc2c(c1)[C@H]1[C@H](CO2)[C@H](c2ccccc2)[C@]2(C)C(=O)Nc3cc(Cl)ccc3C(=O)N12	none (no result: Wnt act)
Cc1cccc(-n2ncc3c(N4CC(C)CC(C)C4)ncnc32)c1 (stereo unspecified)	MITF act 88.9, esBAF inh 61.8 (no result: Vif imaging)
COc1cccc(C(=O)Nc2nc3ccccc3s2)c1	none
COc1cc(N=CC2=C(O)c3ccccc3C2=O)cc(OC)c1	esBAF inh 43.2
O=C(C[C@@H]1CC[C@H]2NC[C@H](O)COC[C@@H]2O1)Nc1ccc(-c2ccccc2)cc1	none (no result: MITF act, Glyco luc inh, Vif imaging, Wnt act, PvdQ inh)
Cc1noc(C)c1NC(=O)N(C)C[C@@H]1Oc2ncc(C#CC3CC3)cc2C(=O)N([C@@H](C)CO)C[C@H]1C	esBAF inh 52 (no result: MITF act, Glyco luc inh, Vif imaging, Wnt act, PvdQ inh)
O=C(CSc1nnc2ccccn12)NNC(=O)c1ccc(Cl)cc1	none
CCC(C)(C)n1nnnc1C(c1cc2cc(OC)c(OC)cc2[nH]c1=O)N1CCc2ccccc21 (stereo unspecified)	none (no result: Wnt act, esBAF inh)
C[C@@H]1CN([C@@H](C)CO)C(=O)c2cc(N(C)C)ccc2O[C@@H](C)CCCCO[C@H]1CN(C)C(=O)C1CCCCC1	none (no result: MITF act, Glyco luc inh, Vif imaging, Wnt act, PvdQ inh)
CCCNC(=O)[C@@H]1[C@@H](CO)[C@@H]2Cn3c(cccc3=O)[C@H]1N2S(=O)(=O)c1ccccc1F	none (no result: MITF act, Glyco luc inh, Vif imaging, Wnt act, PvdQ inh)
Cc1cccc(Nc2nc(-c3ccc(O)cc3O)cs2)n1	esBAF inh 45 (no result: MITF act)
CC(C)(C)[S@](=O)N1Cc2cc(C(=O)NCc3ccc4c(c3)OCO4)nc(-c3cccc(-c4ccncc4)c3)c2[C@@H]1CCO	none (no result: MITF act, Glyco luc inh, Vif imaging, Wnt act, PvdQ inh)
COc1cc2cc(C(c3nnnn3C(C)(C)C)N3CCc4ccccc4C3)c(=O)[nH]c2cc1OC (stereo unspecified)	Glyco luc inh inconclusive, Wnt act 34
COCC(=O)N1C[C@H](C)[C@@H](OC)CN(C)C(=O)c2cc(NC(=O)c3ccc(OC)cc3)ccc2OC[C@@H]1C	none (no result: MITF act, Glyco luc inh, Vif imaging, Wnt act, PvdQ inh)
CC(/C=C\c1ccccc1)=C/C(=O)O	none (no result: esBAF inh)
COc1cccc(/C=N/Nc2ccc([N+](=O)[O-])cc2)c1O	MITF act 104.3, Wnt act 39.9
OC(COc1ccc(OCc2ccccc2)cc1)CN1CCCCC1 (stereo unspecified)	MITF act 88 (no result: Wnt act)
CC(=O)c1cccc(Nc2c3c(nc4ccccc24)CCC3)c1	Glyco luc inh 51
O=C(NCCOc1ccccc1F)C1CC(=O)N(Cc2ccccc2)C1 (stereo unspecified)	Wnt act 34
O=C(c1ccc(-c2ccccc2Cl)o1)N1CCCC(C(F)(F)F)C1 (stereo unspecified)	MITF act inconclusive, esBAF inh 51
COc1cccc(NC(=O)CC(C)=O)c1	none
COc1cc(-c2noc(C)c2/C=C/c2ccc(OC(C)=O)cc2)cc(OC)c1OC	Glyco luc inh 27.1
CCCc1cc(C(=O)Nc2ccc(F)c(Cl)c2)no1	MITF act 108
COc1ccc(C(=O)O/N=C(\N)c2ccc(Cl)cc2)cc1	MITF act 89, Wnt act 37, esBAF inh inconclusive
C[C@H](CO)N1C[C@H](C)[C@@H](CN(C)C(=O)C2CCOCC2)Oc2ncc(C3=CCCCC3)cc2C1=O	none (no result: MITF act, Glyco luc inh, Vif imaging, Wnt act, PvdQ inh)
CN(C(=O)C1CCC(=O)N(Cc2cccc(F)c2)C1)C1CCCCC1 (stereo unspecified)	MITF act 98, Wnt act 44, esBAF inh 97
Cc1ccc2nc(-c3ccc(NS(=O)(=O)c4c(C)n(C)c(=O)n(C)c4=O)cc3)sc2c1	MITF act inconclusive, Wnt act 48 (no result: esBAF inh)
Cc1nc2ccc(OC(=O)c3ccccc3)cc2s1	none
O=C(Nc1ccccc1)OCCOc1ccccc1Br	esBAF inh 45.3 (no result: MITF act)
